In PubChem BioAssay (NCI) one finds growth data, which are given here for eight compounds.

This is part of a sample that, as a whole, favours compounds with a hit. Of some 83,000 tested, about 20% had one in any assay.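 Negative percent growth values reflect cell death: -40 means 40% of the cells present at the start died, and -100 means all died.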 A number with no mark means an inactive call. Calls of active or inactive are those of the source. The calls were made as follows: active = growth percent below 10; inactive = the rest.

Some test systems named below: NCI-H23 lung; NCI-H226 lung; NCI-H322M lung; HOP-62 NSCLC; NCI-H460 lung; HOP-92 NSCLC; NCI-H522 lung; A549/ATCC NSCLC; 786-0 renal; DU-145 prostate; K-562 leukemia; MALME-3M melanoma; MDA-MB-231 breast; RXF 393 renal; SF-268 CNS; SF-295 CNS; SF-539 CNS; UACC-257 melanoma; M14 melanoma.
What all share (test): NCI-60 one-dose screen, 48 h (100 = growth as untreated, 0 = no growth, -100 = all killed)
Conditions in all cases: 10 µM unless noted

As to `CC(C)OC(=O)OCOP(=O)(OCOC(=O)OC(C)C)C1CCCN(O)C1=O` (configuration not stated), the growth with NCI-H23 lung is 69.6%; in the assay with NCI-H226 lung it was 56.1%; in the assay with NCI-H322M lung, 32.8%; with HOP-62 NSCLC, 13.3%; in the assay on NCI-H460 lung, 17%; in the assay on HOP-92 NSCLC, 41.7%. In addition, the growth with NCI-H522 lung is -6.81% (active); in the assay with A549/ATCC NSCLC, 22.1%; with 786-0 renal, 17.6%; with DU-145 prostate it was 52.5%; with K-562 leukemia, 30.3%; in the assay on MALME-3M melanoma it was 41.1%. For the same compound, the growth in the assay with MDA-MB-231 breast is 21.8%; in the assay on RXF 393 renal, 8.56% (active); in the assay with SF-268 CNS, 26.5%; in the assay on SF-295 CNS, 62.8%; in the assay on SF-539 CNS, 75.5%; in the assay with UACC-257 melanoma, 55.2%. Moreover, the growth in the assay on M14 melanoma was 44.4%.

As for `O=C(CC12CC3CC(CC(C3)C1)C2)NCCOCCOCCOCCNC(=O)c1cc2c(o1)C(=O)c1ccccc1C2=O`, the growth was -47.6% (active) with NCI-H23 lung; -73.6% (active) in the assay on NCI-H226 lung; -78.7% (active) in the assay on NCI-H322M lung; -49.7% (active) with HOP-62 NSCLC; -71.5% (active) in the assay on NCI-H460 lung; 27.6% with HOP-92 NSCLC. For the same compound, the growth in the assay with NCI-H522 lung is -45.6% (active); in the assay on A549/ATCC NSCLC, -41.2% (active); in the assay on 786-0 renal, -5.36% (active); in the assay with DU-145 prostate it was -95.6% (active); in the assay on K-562 leukemia, 2.13% (active); in the assay with MALME-3M melanoma it was -96.3% (active). The growth in the assay with MDA-MB-231 breast is -0.382% (active); with RXF 393 renal, -51.3% (active); in the assay on SF-268 CNS, -3.17% (active); with SF-295 CNS, -90.1% (active); in the assay with SF-539 CNS, -90.4% (active); in the assay on UACC-257 melanoma, -80.7% (active). The growth in the assay on M14 melanoma is -76.2% (active).

On to `Cc1cc(N(CCCNc2ccnc3cc(Cl)ccc23)Cc2ccccn2)nc(N2CCOCC2)n1`, for which the growth in the assay with NCI-H23 lung is 90.4%; in the assay with NCI-H226 lung it was 90.9%; in the assay with NCI-H322M lung, 94.1%; with HOP-62 NSCLC, 85.2%; with NCI-H460 lung, 99.7%; in the assay on HOP-92 NSCLC, 66.6%. Besides, the growth is 74.7% in the assay with NCI-H522 lung; 86.4% with A549/ATCC NSCLC; 86% in the assay on 786-0 renal; 113% in the assay with DU-145 prostate; 67.8% in the assay on K-562 leukemia; 89.8% in the assay on MALME-3M melanoma. Moreover, the growth in the assay with MDA-MB-231 breast is 95.2%; with RXF 393 renal it was 77.3%; with SF-268 CNS, 83.3%; in the assay on SF-295 CNS, 92.9%; in the assay with SF-539 CNS it was 91.4%; with UACC-257 melanoma it was 101%. Also, the growth with M14 melanoma is 95.7%.

In the case of `Cl.Fc1c[c-]c(-c2ccccn2)c(F)c1.[Pt].c1ccc(P(c2ccccc2)C([PH+](c2ccccc2)c2ccccc2)[PH+](c2ccccc2)c2ccccc2)cc1`, the growth with NCI-H23 lung was 5.53% (active); in the assay on NCI-H226 lung, 12.5%; in the assay on NCI-H322M lung, 20.8%; in the assay with HOP-62 NSCLC, 25.9%; in the assay on NCI-H460 lung, 7.55% (active); with HOP-92 NSCLC, -12.9% (active). For the same compound, the growth in the assay with NCI-H522 lung is 12%; in the assay on A549/ATCC NSCLC, 15.4%; in the assay on 786-0 renal, 22.5%; in the assay on DU-145 prostate it was 26.1%; with K-562 leukemia, 13.6%; in the assay on MALME-3M melanoma, -12.9% (active). Further, the growth in the assay on MDA-MB-231 breast was -16% (active); in the assay on RXF 393 renal it was 13.3%; in the assay with SF-268 CNS, 26.4%; with SF-295 CNS it was 5.14% (active); with SF-539 CNS it was 9.54% (active); in the assay on UACC-257 melanoma, 6.42% (active). In the assay on M14 melanoma, the growth is 18.7%.

As for `CN1CCN(C(=O)[C@@]2(C)CC[C@]3(C)CC[C@]4(C)C(=CC[C@@H]5[C@@]6(C)C/C(=C/c7ccncc7)C(=O)C(C)(C)[C@@H]6CC[C@]54C)[C@@H]3C2)CC1`, the growth in the assay with NCI-H23 lung is 59.3%; with NCI-H226 lung, 88.6%; in the assay on NCI-H322M lung, 79.7%; in the assay on HOP-62 NSCLC, 68.4%; with NCI-H460 lung it was 24.4%; with HOP-92 NSCLC, 34.3%. Moreover, the growth with NCI-H522 lung was 69%; with A549/ATCC NSCLC it was 45.9%; in the assay on 786-0 renal, 58.4%; in the assay on DU-145 prostate it was 76.1%; in the assay with K-562 leukemia it was 7.71% (active); in the assay on MALME-3M melanoma, 42.3%. Besides, the growth was 69.4% in the assay on MDA-MB-231 breast; 46.3% with RXF 393 renal; 67.9% with SF-268 CNS; 63.6% in the assay on SF-295 CNS; 57.7% in the assay with SF-539 CNS; 40.8% with UACC-257 melanoma. In addition, in the assay on M14 melanoma, the growth was 49.8%.

For the compound `CC(=[N-])N1CCC[C@@H](Nc2c3ccccc3nc3ccccc23)C1.[Cl][Pt].[NH-]CCC[NH-]`, the growth in the assay with NCI-H23 lung is -2.65% (active); in the assay on NCI-H226 lung it was -4.62% (active); with NCI-H322M lung it was 44.9%; in the assay on HOP-62 NSCLC it was 51.9%; in the assay on NCI-H460 lung, 0.597% (active); in the assay on HOP-92 NSCLC it was 28.7%. Moreover, the growth was -18.5% (active) in the assay on NCI-H522 lung; 7.75% (active) with A549/ATCC NSCLC; 53.5% with 786-0 renal; 5.94% (active) in the assay with DU-145 prostate; 19.2% in the assay on K-562 leukemia; 20.7% in the assay on MALME-3M melanoma. The growth in the assay with MDA-MB-231 breast was 46.9%; in the assay on RXF 393 renal it was -24.3% (active); in the assay with SF-268 CNS, 62.3%; in the assay with SF-295 CNS, 56.8%; in the assay on SF-539 CNS, 36.9%; with UACC-257 melanoma it was 66.9%. Also, the growth with M14 melanoma was 65.3%.

`C=C1C(=O)O[C@H]2[C@H]1CC/C(C(=O)NCCCCCCCCNC(=O)/C1=C/CC[C@@]3(C)O[C@H]3[C@H]3OC(=O)C(=C)[C@@H]3CC1)=C\CC[C@@]1(C)O[C@@H]21`: the growth was 92.3% in the assay with NCI-H23 lung; 88.7% with NCI-H226 lung; 94.9% with NCI-H322M lung; 109% in the assay with HOP-62 NSCLC; 110% in the assay with NCI-H460 lung; 4.35% (active) in the assay on HOP-92 NSCLC. Besides, the growth is -64.5% (active) in the assay on NCI-H522 lung; 82.9% in the assay with A549/ATCC NSCLC; 85.1% with 786-0 renal; 84.1% with DU-145 prostate; 18.3% with K-562 leukemia; 16.4% in the assay with MALME-3M melanoma. The growth in the assay on MDA-MB-231 breast was 74.3%; in the assay with RXF 393 renal, 43.1%; in the assay on SF-268 CNS, 91.8%; in the assay with SF-295 CNS it was 110%; in the assay with SF-539 CNS it was 70.1%; with UACC-257 melanoma, 61.8%. Further, the growth in the assay with M14 melanoma is 82.8%.

Consider `CCC(C)NCc1ccccc1` (configuration not stated), for which the growth was 97.1% in the assay with NCI-H23 lung; 92.2% in the assay on NCI-H226 lung; 98.1% in the assay with NCI-H322M lung; 97.6% with HOP-62 NSCLC; 102% in the assay on NCI-H460 lung; 93.8% in the assay with HOP-92 NSCLC. Moreover, the growth is 66.7% in the assay with NCI-H522 lung; 95.4% in the assay on A549/ATCC NSCLC; 98.6% in the assay on 786-0 renal; 106% in the assay on DU-145 prostate; 98.1% with K-562 leukemia; 105% in the assay on MALME-3M melanoma. Also, the growth with MDA-MB-231 breast was 96.4%; in the assay with RXF 393 renal, 99.3%; in the assay with SF-268 CNS, 98.9%; in the assay on SF-295 CNS, 98.9%; in the assay with SF-539 CNS, 102%; in the assay with UACC-257 melanoma it was 103%. In addition, in the assay with M14 melanoma, the growth was 96.9%.
